Screens from PubChem.
An excerpt weighted towards active compounds, which were near 1.9% of everything screened.
Bfl-1 A1 inh: inhibitors of the anti-apoptotic protein A1, read as caspase activation; MEF A1-2A-BIM cells, Caspase-Glo 3/7 luminescence, 3 h; percent of clofoctol response, vehicle zero; 330,000 compounds, 0.066% hits; caspase activation, % (concentration not given with the values); AID 2462;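 active = over half of replicate activation scores above 10%, or exactly half above 10 with the replicate mean above 10; inconclusive = replicate mean below 10 yet half the replicates above 10; inactive = over half of replicates below 10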
INS-1E GSIS act: primary screen for activators of insulin secretion dependent on glucose, INS-1E cells, GLuc reporter luminescence | INS-1E GLuc reporter insulin secretion, 2-3 h | activation, % at 16.6 µM | 370,000 compounds, 0.61% hits | AID 743287;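 active = lowest replicate activation of at least 40%, so every replicate reaches that level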
dFosB act-1: mouse delta FosB homodimer activation. P13346. purified delta FosB, TAMRA-CDK5 oligo fluorescence polarization; percent of positive-control signal above neutral wells. activation, % at 25 µM. 340,000 compounds, 0.99% hits;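 active = mean activation above about 17%, with every replicate also reaching it, limit read from the data, passing the limit was not always enough; inconclusive = only one of the two conditions met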
Target sequence (P13346 whole entry, looked up): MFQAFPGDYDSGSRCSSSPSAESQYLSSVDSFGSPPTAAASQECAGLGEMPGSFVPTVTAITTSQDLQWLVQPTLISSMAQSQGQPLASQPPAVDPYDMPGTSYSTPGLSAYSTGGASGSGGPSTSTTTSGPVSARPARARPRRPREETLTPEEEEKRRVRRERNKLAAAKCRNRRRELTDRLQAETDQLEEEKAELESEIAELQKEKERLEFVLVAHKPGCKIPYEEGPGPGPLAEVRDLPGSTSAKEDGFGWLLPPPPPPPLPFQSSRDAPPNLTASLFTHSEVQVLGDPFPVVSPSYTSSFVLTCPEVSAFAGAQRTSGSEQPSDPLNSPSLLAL
Neddyl block: cullin neddylation inhibition | P61081+Q13564 | TR-FRET cullin neddylation, biochemical | inhibition, % at 25 µM | 360,000 compounds, 0.58% hits; in the data active = inhibition above about 36%
Vif imaging: blocks HIV Vif function; HEK293T cells, Vif self-association by quenched fluorescence, imaging, 24 h; inhibition, % at 7.49 µM; 340,000 compounds, 0.35% hits; AID 602346; in the data active = inhibition above about 50%, passing the limit was not always enough; inconclusive = no clear call, values can overlap the other calls; inactive = below about 31%
dFosB act-2: delta FosB (mouse) homodimer activation; shares compounds with dFosB act-1; purified delta FosB, TAMRA-CDK5 oligo fluorescence polarization; normalised: neutral wells 0, positive control 100; activation, % at 24.9 µM; 2,400 tested, under 10 active; AID 588690;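 active = highest replicate activation at or above 34% and every replicate reaching that threshold; inconclusive = meets only one of the two criteria; inactive = meets neither criterion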;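 also: higher polarization means more probe DNA bound by delta FosB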
Each line names hits and unclear results; the compound was inactive in the other large screens (follow-up assays come after a bar, where shown); ! = repeats disagree.

Cc1nc2ccccn2c1C(=O)CSc1ccc(Cl)cc1Cl	dFosB act-1 50 (no result: INS-1E GSIS act) | dFosB act-2 inactive
COc1cc2[nH]c(=O)n(Cc3ccc(C(=O)NCCCN4CCC(C)CC4)cc3)c(=O)c2cc1OC	dFosB act-1 28 (no result: INS-1E GSIS act) | dFosB act-2 inactive
COc1ccc(CNC(=O)CSc2nc(-c3ccccc3)cc(-c3cccs3)c2C#N)cc1	dFosB act-1 inconclusive (no result: INS-1E GSIS act)
COc1ccccc1C#Cc1ccc2c(c1)O[C@@H](CN(C)C(C)=O)[C@H](C)CN([C@@H](C)CO)S2(=O)=O	none (no result: Bfl-1 A1 inh, dFosB act-1, Neddyl block, Vif imaging)
Cc1ccccc1C(=O)Nc1cccc(C(=O)N/N=C/c2ccc3c(c2)OCO3)c1	none
Cc1cc(=O)oc2c(C)c(OC(C)C(=O)NCC3CCC(C(=O)O)CC3)ccc12 (stereo not drawn)	Bfl-1 A1 inh inconclusive (no result: INS-1E GSIS act)
CC(=O)c1ccc(NC(=O)c2ccc(COc3ccccc3[N+](=O)[O-])o2)cc1	dFosB act-1 27 | dFosB act-2 inactive
Cc1ccc2c(=O)cc(C(=O)NCCc3ccc(S(N)(=O)=O)cc3)oc2c1	none (no result: INS-1E GSIS act)
O=C(CN1C(=O)S/C(=C\C=C\c2ccccc2)C1=O)Nc1ccc(O)cc1	dFosB act-1 61 | dFosB act-2 inactive
COc1ccccc1CNC(=O)COC(=O)c1cc2ccccc2o1	dFosB act-1 31 (no result: INS-1E GSIS act) | dFosB act-2 inactive
CN(CC(=O)Nc1ccc(Cl)cc1)C(=O)CCc1nc2sc3c(c2c(=O)[nH]1)CCCC3	dFosB act-1 29 | dFosB act-2 inactive
O=c1[nH]c(-c2ccc(F)cc2)nc2c1sc(=S)n2-c1ccccc1	dFosB act-1 24 | dFosB act-2 inactive
Cc1ccc(NC(=O)Cn2nc(C)c([N+](=O)[O-])c2C)cc1Cl	dFosB act-1 28 (no result: Bfl-1 A1 inh) | dFosB act-2 inactive
O=C(Nc1ccc(-c2nc3ccccc3[nH]2)cc1)c1cccc(N2C(=O)CCC2=O)c1	dFosB act-1 36 (not shown: Neddyl block) | dFosB act-2 inactive
O=C(Nc1ccc(Cl)c(Cl)c1)c1ccc(Cl)c(Cl)c1	dFosB act-1 33 | dFosB act-2 inactive
C/C=C/c1ccc([C@@H]2[C@@H](CN(C)C(=O)CC3CC3)N(C(=O)C3CC3)[C@H]2CO)cc1	none (no result: Bfl-1 A1 inh, dFosB act-1, Neddyl block, Vif imaging)
CCC(=O)NC(=S)Nc1ccc2oc(-c3ccc(OC)cc3)nc2c1	dFosB act-1 40 | dFosB act-2 inactive
COc1ccc(C2CC(c3ccccc3)=NN2C(=O)COC(=O)c2cccnc2Cl)cc1 (stereo not drawn)	none
O=C(NCCc1ccccc1)C1CCC(CNc2nc(=S)[nH]c3ccccc23)CC1 (stereo not drawn)	dFosB act-1 24 (no result: INS-1E GSIS act) | dFosB act-2 inactive
Cc1ccccc1-n1nnnc1SCC(=O)c1c(N)n(C)c(=O)n(C)c1=O	dFosB act-1 23 (no result: Bfl-1 A1 inh) | dFosB act-2 inactive
O=C(O)c1ccccc1NC(=O)C(Cc1ccccc1)N1C(=O)c2ccccc2C1=O (stereo not drawn)	none
O=C(O)CCN1C(=O)NC2(CCCC2)C1=O	Vif imaging inconclusive (no result: INS-1E GSIS act)
COc1ccc(NC(=O)C(C2CC2)n2c(=O)c(-c3ccccc3)nc3ccccc32)cc1 (stereo not drawn)	none (no result: Bfl-1 A1 inh, dFosB act-1, Vif imaging)
Cc1ccc(C(C)(C)C)cc1S(=O)(=O)Nc1nc2ccccc2nc1Cl	none
CCCNC(=O)C[C@H]1CC[C@@H]2[C@H](COc3ccc(NC(=O)NC(C)C)cc3C(=O)N2C)O1	none (no result: Bfl-1 A1 inh, dFosB act-1, Neddyl block, Vif imaging)
Cc1ccc(NC(=O)Cn2nc(-c3ccco3)ccc2=O)cc1Cl	dFosB act-1 78 | dFosB act-2 inactive
Cc1noc(C)c1NC(=O)NCC[C@@H]1CC[C@H](NC(=O)Nc2cccc(F)c2)[C@H](CO)O1	none (no result: Bfl-1 A1 inh, dFosB act-1, Neddyl block, Vif imaging)
CO[C@H]1CN(C)C(=O)c2cc(NC(=O)Nc3ccc(C(F)(F)F)cc3)ccc2OC[C@H](C)NC[C@@H]1C	none (no result: Bfl-1 A1 inh, dFosB act-1, Neddyl block, Vif imaging)
O=C(Nc1ccc(Cl)cc1)Nc1nc(-c2ccccc2)cs1	dFosB act-1 30 | dFosB act-2 inactive
COc1cccc(C#Cc2ccc([C@@H]3[C@@H](CO)N4C(=O)CN(C(=O)c5ccncc5)C[C@@H]34)cc2)c1	none (no result: Bfl-1 A1 inh, dFosB act-1, Neddyl block, Vif imaging)
COc1ccc(-c2nnn(CC(=O)NCc3ccc4c(c3)OCO4)n2)cc1OC	dFosB act-1 29 | dFosB act-2 inactive
Cc1ccc(CNC(=O)CC(C)S(=O)(=O)c2cc3c(cc2C)NC(=O)CO3)cc1 (stereo not drawn)	dFosB act-1 23 (no result: Bfl-1 A1 inh) | dFosB act-2 inactive
CCCNC(=O)C[C@@H]1CC[C@@H]2[C@H](COC[C@H](O)CN2Cc2ccc(Cl)c(Cl)c2)O1	none (no result: Bfl-1 A1 inh, dFosB act-1, Neddyl block, Vif imaging)
CCCCCc1ccc(-c2cn(Cc3ccc(C)cc3)nn2)cc1	none (no result: INS-1E GSIS act)
CCOc1ccc(-c2nnn(CC(=O)NCc3ccc(F)cc3)n2)cc1OCC	dFosB act-1 41 | dFosB act-2 inactive
COc1ccc(N2C(=O)C(CC(=O)Nc3ccc(Cl)cc3)N(NC(=O)c3cccc(F)c3)C2=S)cc1 (stereo not drawn)	dFosB act-1 25 | dFosB act-2 inactive
COc1ccc(C2CC(c3ccccc3)=NN2C(=O)COC(=O)c2cc(S(=O)(=O)N3CCOCC3)ccc2Cl)cc1 (stereo not drawn)	dFosB act-1 30 | dFosB act-2 inactive
O=C(Nc1nnc(-c2ccccc2SCc2ccccc2)s1)Nc1ccccc1F	dFosB act-1 91 (no result: INS-1E GSIS act) | dFosB act-2 inactive
CCCc1cc(=O)[nH]c(SCC(=O)Nc2ccc(OCc3ccccc3)cc2)n1	dFosB act-1 28 | dFosB act-2 inactive
C/C=C/c1cnc2c(c1)C(=O)N([C@@H](C)CO)C[C@@H](C)[C@@H](CN(C)C(=O)c1cccc(F)c1)O2	none (no result: Bfl-1 A1 inh, dFosB act-1, Neddyl block, Vif imaging)
COc1cc2ccccc2cc1C(=O)N(CCN(C)C)c1nc2ccc(Br)cc2s1	dFosB act-1 44 | dFosB act-2 inactive
NS(=O)(=O)c1ccc(NC(=O)c2ccc(CSc3ccccc3)o2)cc1	dFosB act-1 34 | dFosB act-2 inactive
O=C(OCc1ccc2c(c1)OCO2)c1ccc(S(=O)(=O)N2CCCCC2)cc1	dFosB act-1 35 (no result: INS-1E GSIS act) | dFosB act-2 inactive
COc1ccc2nc(NC(=O)c3cccc(-c4cc5ccccc5oc4=O)c3)sc2c1	dFosB act-1 44 | dFosB act-2 inactive
Cc1ccc(NC(=O)Nc2ccc3c(c2)C(=O)OC3)cc1Cl	dFosB act-1 29 | dFosB act-2 inactive
COc1ccc(S(=O)(=O)N[C@H]2CC[C@@H](CC(=O)O)O[C@@H]2CO)cc1	none (no result: Bfl-1 A1 inh, dFosB act-1, Neddyl block, Vif imaging)
COc1ccc(CN(C)C[C@@H]2Oc3c(NC(=O)Nc4ccc(F)cc4)cccc3C(=O)N([C@@H](C)CO)C[C@H]2C)cc1	none (no result: Bfl-1 A1 inh, dFosB act-1, Neddyl block, Vif imaging)
COC(=O)Nc1c(-c2ccccc2)nc2ccc(Cl)cn12	none (no result: INS-1E GSIS act)
COc1cc2c(cc1OC)C1=C(C#N)CCC(=NC(=O)c3ccc(Cl)cc3)N1CC2	none (no result: INS-1E GSIS act)
O=C(Nc1ccc(CN2CCOCC2)cc1)c1ccc(-c2cc(Cl)ccc2Cl)o1	dFosB act-1 26 (no result: INS-1E GSIS act) | dFosB act-2 inactive
Cc1noc(C)c1S(=O)(=O)N(C)C[C@H]1Oc2ccc(NC(=O)Cc3ccccc3)cc2CC(=O)N([C@H](C)CO)C[C@@H]1C	none (no result: Bfl-1 A1 inh, dFosB act-1, Neddyl block, Vif imaging)
COc1nc(-c2ccc(Cl)cc2)ccc1-c1noc(-c2ccco2)n1	INS-1E GSIS act 66, dFosB act-1 30 | dFosB act-2 inactive
